# PfHsp40 yeast = restores yeast growth despite PfHsp40 toxicity; S. cerevisiae expressing PfHsp40, growth rescue, ATP luminescence; growth rescue, % at 12.5 µM; actives 0.68% (n = 340,000); AID 504582; in the data active = growth rescue above about 28%, passing the limit was not always enough;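 note: yeast W303a lacking pdr1 and pdr3 grown in galactose medium; growth measured after three days at 30 °C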
# Yp Topo-I inh = Y. pestis Topo-I inhibition via cleavage products. Y. pestis Topo-I cleavage product accumulation, plate reader. activity, % at 10 µM. actives 0.064% (n = 360,000); in the data active = activity above about 50%, passing the limit was not always enough
# 3CLpro inhibitor = SARS-CoV 3CLpro protease inhibition; inhibition, % at 6 µM; recombinant SARS-CoV 3CLpro, quenched FRET peptide cleavage; P0C6X7; actives 0.14% (n = 290,000); in the data active = inhibition above about 12%
# MazEF act = activators of E. coli MazEF toxin-antitoxin RNase; FAM/BHQ RNA-DNA oligo cleavage fluorescence, 5 h; actives 0.32% (n = 350,000); activation, % at 20 µM; P0AE70; in the data active = activation above about 50%
# Target sequence (P0AE70 whole entry, looked up): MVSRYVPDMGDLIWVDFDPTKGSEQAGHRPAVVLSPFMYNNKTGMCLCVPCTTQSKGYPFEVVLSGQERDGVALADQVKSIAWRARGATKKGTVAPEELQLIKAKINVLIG
# BJeLR lethal = kills HRASV12-expressing BJeLR cells. BJeLR (HRASV12) viability, CellTiter-Glo ATP luminescence, 48 h. inhibition, % (no concentration beside the values). actives 0.17% (n = 300,000); in the data active = inhibition above about 50%
# BioA inh = blocks M. tuberculosis BioA enzyme activity. actives 0.096% (n = 360,000). AID 602481. purified M. tuberculosis BioA enzyme, plate reader. inhibition, % at 9.99 µM; in the data active = inhibition above about 40%
# * hit, by the source's call; ? = inconclusive; . = not tested or not shown; + = active, no number. A selection: hits, their analogues and other compounds. The true share with any hit is near 1.1%.
SMILES,PfHsp40 yeast,Yp Topo-I inh,3CLpro inhibitor,MazEF act,BJeLR lethal,BioA inh
N#Cc1cc2ccccc2nc1SCC(=O)Nc1ccccc1N1CCOCC1,-1,4,5,51*,-24,0
COc1ccc(N2CCN(C(=O)Cc3cccs3)CC2)cc1,-2,-6,3,1,30,3
CCN(CC)S(=O)(=O)c1ccc(N2CCOCC2)c(NC(=O)C(=O)c2c(-c3ccccc3)cc3ccccn23)c1,130*,18,-1,1,-8,-3
O=C(CSc1nc2ccccc2c(=O)n1Cc1ccco1)Nc1cccc(O)c1,-2,-14,3,59*,-6,.
COCC(=O)Nc1ccc2c(c1)C(=O)N(C)C[C@H](OC)[C@H](C)CN(C(=O)CC1CC1)[C@H](C)CO2,.,.,.,.,.,-2
COc1ccccc1NS(=O)(=O)c1cc(NC(=O)CNC(=O)c2cc(C)cc(C)c2)ccc1C,-1,14,5,-6,-1,-1
CC(=NNC(=S)Nc1ccccc1Cl)c1ccccn1,200*,8,.,3,.,.
CC(C)NC(=O)Nc1ccc2c(c1)C(=O)N(C)[C@H]1CC[C@H](CC(=O)Nc3ccc(F)cc3)O[C@@H]1CO2,.,.,.,.,.,-2
O=C(NNC(=S)Nc1cccc(C(F)(F)F)c1)c1ccc(Cl)cc1Cl,36*,4,4,-2,-10,.
CCCCCCCn1c(=O)c(C(=O)OC)c(N)c2ccccc21,245*,2,1,0,-1,1
CCNC(=S)NCCN1CCCCC1,0,0,-4,123*,-5,-1
CCN(CC)Cc1c(O)ccc2c1O/C(=C\C=C\c1ccccc1)C2=O,2,6,4,-451,93*,-13
C[C@@H]1CCCCO[C@@H](CN(C)S(=O)(=O)c2cccs2)[C@H](C)CN([C@@H](C)CO)C(=O)c2cc(NC(=O)Nc3cccc4ccccc34)ccc2O1,.,.,.,.,.,-3
O=C(C1COc2ccccc2O1)N1CCN(c2ccccc2F)CC1 (stereo not drawn),0,4,3,5,-3,-1
CNC(=S)N1CCC(Cc2ccccc2)CC1,1,-11,1,3,-5,1
CCCCC(=O)NC(c1cccc([N+](=O)[O-])c1)c1ccc2cccnc2c1O (stereo not drawn),105*,13,.,9,.,-1
COc1cccc(S(=O)(=O)N2C[C@H](O)COC[C@H]3O[C@H](CC(=O)N4CCOCC4)CC[C@@H]32)c1,.,.,.,.,.,-1
CCN(CC)CCNCc1nc2ccccc2c(=O)n1-c1ccc(F)cc1,0,3,2,16,-4,1
CCOC(=O)c1ccc(NC(=O)CCc2nc(-c3ccccc3)no2)cc1,19,-5,5,3,-9,-1
C[C@H](CO)N1C[C@H](C)[C@@H](CN(C)C(=O)Nc2cccc3ccccc23)OCCCC[C@H](C)Oc2ccc(NC(=O)Nc3ccc(F)cc3)cc2C1=O,.,.,.,.,.,2
NNC(=O)c1ccc([N+](=O)[O-])c(CS(=O)(=O)c2ccc(Cl)cc2)c1,1,6,5,-22,0,.
CCN1CCN(c2cc(C)c3cc(NC(=O)c4ccc(C)c(C)c4)ccc3n2)CC1,1,-2,-11,59*,16,-1
CNC(=S)Nc1ccc(C23CC4CC(CC(C4)C2)C3)cc1,179*,16,5,0,-6,-1
Cc1ccc(Nc2nc(N)nc(CCl)n2)cc1,0,4,0,4,-1,0
O=C(Oc1ccc(N(C(=O)c2ccncc2)S(=O)(=O)c2ccc(Cl)cc2)cc1)c1ccncc1,422*,5,0,2,12,2
SMILES,PfHsp40 yeast,Yp Topo-I inh,3CLpro inhibitor,MazEF act,BJeLR lethal,BioA inh
CN(C)CCNC(=O)c1sc2nc(-c3ccccc3)cc(C(F)(F)F)c2c1N,0,-15,-2,31,4,-4
Cc1cccc(NC(=S)N(C)Cc2cn(C)c3ccccc23)c1,0,1,-2,-7,2,1
C[C@@H]1CN([C@H](C)CO)S(=O)(=O)c2ccc(/C=C/c3ccccc3)cc2O[C@H]1CN(C)C(=O)NC1CCCC1,.,.,.,.,.,0
CCCCCCCCCCSc1n[nH]c(N)n1,303*,11,2,-5,-4,-1
O=C(O)CC/C(=C\c1ccc2c(c1)OCO2)c1nc2ccccc2s1,1,-4,4,60*,-4,15
COc1ccc(N(C(=O)CCl)C(C(=O)NCCc2ccccc2)c2cccs2)cc1 (stereo not drawn),-1,21,12,2,114*,3
COc1ccccc1/C=C1\SC(=S)N(CCC(=O)NC2=NCCS2)C1=O,0,1,-4,172*,4,.
COc1ccc(C(=O)Nc2ccc3ccccc3c2)c(OC)c1,60*,17,1,0,0,2
COc1cc(C2NC(=O)NC(C)=C2C(C)=O)ccc1O (stereo not drawn),-1,1,-4,83*,5,0
CN1/C(=C\C(=O)COC(=O)c2ccc([N+](=O)[O-])o2)C(C)(C)c2ccccc21,36*,1,6,-5,0,.
CC1(C)c2ccccc2N2CC(=O)NC21/C=C/c1ccco1 (stereo not drawn),0,7,0,8,8,-1
O=[N+]([O-])c1c(Nc2ccc(O)cc2)cc(Cl)c2nonc12,-3,-20,4,8,52*,14
CCOc1ccc(NC(=O)Cn2sc3nc(C)cc(C)c3c2=O)cc1,74*,3,-1,-37,-5,.
Cc1ccc(C)n1-c1ccc(-c2ccn[nH]2)cc1,1,-8,1,91*,1,-2
CCCOc1ccc(NC(=O)CC2C(=O)N(C)C(=S)N2Cc2cccs2)cc1 (stereo not drawn),-1,7,0,97*,7,0
Cc1ccccc1S(=O)(=O)NCC[C@H]1CC[C@@H](NC(=O)C2CCCC2)[C@H](CO)O1,.,.,.,.,.,0
CN(C)/C=C1/N=C(c2ccccc2)OC1=O,0,-5,0,-5,3,0
COc1ccccc1S(=O)(=O)N[C@@H]1C=C[C@H](CC(=O)N2CCN(C)CC2)O[C@H]1CO,.,.,.,.,.,-1
O=C(c1cccs1)c1no[n+]([O-])c1C(=O)c1cccs1,?,1,2,-6,71*,-1
COc1cc(OC)c(-c2cc(C(=O)O)ccc2OC)c(OC)c1,0,-4,4,+,8,4

# High-throughput results deposited in PubChem BioAssay by several laboratories.
